This passage reports Potency results from PubChem BioAssay (NCATS).

Inconclusive results are not listed. A call without a number means that no potency is given here. Activity calls are given as the source filed them. The call rests on the fitted dose curve; in most records, active means well fitted inhibition curve with a large enough effect; inconclusive means small, poorly fitted or top-dose-only effect; inactive means flat fitted curve, though single readings scatter.

The target of assay [1] is Glutathione peroxidase 1 (Homo sapiens) (UniProt P07203). The assay is described as follows: Primary qHTS Assay for Inhibitors of Recombinant Selenoprotein Glutathione Peroxidase 1 (GPX1) (AID 1845191). The settings on record: recombinant GPX1, GR-coupled NADPH fluorescence, 15 min; series mostly up to 48.8 µM. The gist of the method:
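GR-coupled readout: NADPH consumption tracked by fluorescence, ex 340/em 450 nm, at t=0 and after 15 min at RT. Final mix 10 nM GPX1, 1 mM GSH, 0.5 mM CHP, 0.5 mM NADPH, 100 nM GR, 0.01% BSA, following 30 min enzyme–compound preincubation.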

The target in assay [2] is Phospholipid hydroperoxide glutathione peroxidase GPX4 (Homo sapiens) (UniProt P36969). The assay can be described thus: Primary qHTS Assay for Inhibitors of Recombinant Selenoprotein Glutathione Peroxidase 4 (GPX4) (AID 1845192). To be noted: recombinant GPX4, GR-coupled NADPH fluorescence, 15 min; series mostly up to 50 µM. The gist of the method: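 Steps: GPX4 plus compound, 30 min RT; add GR/GSH/NADPH master mix; start with cumene hydroperoxide; read 340/450 nm fluorescence at 0 and 15 min. Finals were 200 nM GPX4, 1 mM GSH, 0.5 mM CHP, 0.5 mM NADPH, 100 nM GR.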
Further: nearly all actives have a fitted effect of over 65% in size.

Phospholipid hydroperoxide glutathione peroxidase GPX4 (Homo sapiens), sequence (P36969 whole entry, looked up): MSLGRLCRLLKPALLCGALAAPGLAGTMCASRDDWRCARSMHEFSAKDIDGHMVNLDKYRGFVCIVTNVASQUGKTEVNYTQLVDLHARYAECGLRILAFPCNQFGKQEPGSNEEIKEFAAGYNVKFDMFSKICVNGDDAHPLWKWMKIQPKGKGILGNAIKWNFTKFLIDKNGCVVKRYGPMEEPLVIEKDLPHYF
Glutathione peroxidase 1 (Homo sapiens), sequence (P07203 whole entry, looked up): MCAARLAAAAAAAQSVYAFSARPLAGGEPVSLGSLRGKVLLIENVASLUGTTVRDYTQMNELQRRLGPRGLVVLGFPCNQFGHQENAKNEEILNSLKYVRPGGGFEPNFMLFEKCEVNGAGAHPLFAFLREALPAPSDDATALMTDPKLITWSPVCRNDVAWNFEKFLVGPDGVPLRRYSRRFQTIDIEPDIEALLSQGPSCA

As for `Cc1c(C)c2c(c(C)c1OC(=O)c1cccnc1)CC[C@@](C)(CCC[C@H](C)CCC[C@H](C)CCCC(C)C)O2`, the Potency result in assay [1] and in assay [2] was “inactive” each time.

With `Cc1cccc(Nc2ccccc2C(=O)O)c1C`, the Potency result in assay [1] and in assay [2] was “inactive” in each case.

With `CO[C@@]1(NC(=O)C(C(=O)O)c2ccc(O)cc2)C(=O)N2C(C(=O)O)=C(CSc3nnnn3C)CO[C@@H]21` (stereo partly specified), the Potency result in assay [1] and in assay [2] was “inactive” each time.

Consider `O=C(CCBr)N1CCN(C(=O)CCBr)CC1`, for which the Potency result in assay [1] and in assay [2] was “inactive” each time.

For `CCCCOC(=O)c1ccc(N)cc1`, the Potency entry in assay [1] and in assay [2] was “inactive” in each case.

For the compound `Cc1ccsc1C(=CCCN1CCC[C@@H](C(=O)O)C1)c1sccc1C`, the Potency entry in assay [1] and in assay [2] was “inactive” in each case.

For `OCc1ccc(Cl)cc1Cl`, the Potency entry in assay [1] and in assay [2] was “inactive” in each case.

As to `CN1CCCN=C1COC(=O)C(O)(c1ccccc1)C1CCCCC1` (stereo unspecified), the Potency result in assay [1] and in assay [2] was “inactive” each time.

For `Nc1ccc(C(=O)Oc2ccccc2)c(O)c1`, the Potency result in assay [1] and in assay [2] was “inactive” each time.

Turning to `C=CCOc1ccccc1OCC(O)CNC(C)C` (stereo unspecified), the Potency result in assay [1] and in assay [2] was “inactive” in each case.

Take `C1CCN2C[C@@H]3C[C@@H](CN4CCCC[C@@H]34)[C@H]2C1`: the Potency result in assay [1] and in assay [2] was “inactive” each time.

Consider `C/C=C/C(=O)N(CC)c1ccccc1C`, for which the Potency result in assay [1] and in assay [2] was “inactive” each time.

As for `NC(=O)CC[C@@H](N)C(=O)O`, the Potency result in assay [1] and in assay [2] was “inactive” each time.

Turning to `O=C(O)CCC(=O)O`, the Potency result in assay [1] and in assay [2] was “inactive” in each case.

`CC(=O)NCc1c(I)c(NC(C)=O)c(I)c(C(=O)O)c1I`: the Potency entry in assay [1] and in assay [2] was “inactive” in each case.

With `Cc1onc(-c2ccccc2)c1-c1ccc(S(N)(=O)=O)cc1`, the Potency entry in assay [1] and in assay [2] was “inactive” in each case.

`C[N+]1(C)CCCC(OC(=O)C(O)(c2ccccc2)c2ccccc2)C1` (stereo unspecified): the Potency result in assay [1] and in assay [2] was “inactive” each time.

Turning to `NS(=O)(=O)c1cc2c(cc1C(F)(F)F)NCNS2(=O)=O`, the Potency result in assay [1] and in assay [2] was “inactive” in each case.

For the compound `CCOC(=O)[C@H](CCc1ccccc1)N[C@@H](C)C(=O)N1Cc2cc(OC)c(OC)cc2C[C@H]1C(=O)O`, the Potency result in assay [1] and in assay [2] was “inactive” in each case.

Regarding `O=C(O)COC(=O)Cc1ccccc1Nc1c(Cl)cccc1Cl`, the Potency result in assay [1] and in assay [2] was “inactive” throughout.

Turning to `CC1CCN(CCCC(=O)c2ccc(F)cc2)CC1`, the Potency result in assay [1] and in assay [2] was “inactive” throughout.

Turning to `CC(=O)OCC(COC(C)=O)OC(C)=O`, the Potency result in assay [1] and in assay [2] was “inactive” throughout.

As for `CCOC(=O)[C@H](CCc1ccccc1)N[C@@H](C)C(=O)N1CCC[C@H]1C(=O)O`, the Potency result in assay [1] and in assay [2] was “inactive” each time.
